Our source for the growth inhibition values is PubChem BioAssay (NCI).

The panel holds about 79,000 compounds, 15% with a hit somewhere; the sample as a whole holds those more often. Values without a mark were called inactive. Cut-off read from the data, not from the text of the source: active = growth inhibition above about 70%; inactive = the rest.

The experiment in a line: NCI Yeast Anticancer Drug Screen. Data for the sgs1 mgt1 strain (AID 161).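 Note: 0% = growth of cultures given vehicle only.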 The settings on record: S. cerevisiae sgs1 mgt1 strain, at 50.0 µM, stronger effect = higher value. In outline:
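Inhibition of yeast growth, normalised to vehicle-treated controls, is reported for a strain bearing genetic alterations in DNA damage repair.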
As to `Cc1ccc(NC(=O)CC2C(=O)Nc3ccccc3S2=O)c(C)c1` (stereo not given), the growth inhibition is 4.45%. Then `Nc1nc(-c2ccc3c(ccc4ccccc43)c2)cs1`, with 18.2%. The same measure for `COC(=O)C(=O)CC(=O)CCn1ncc(Cl)c(Cl)c1=O`: -1.3%; for `O=C(CCN1CCCCC1)c1cc2cc([N+](=O)[O-])ccc2oc1=O`: 23.2%; for `CCOC(=O)C1CN(CCc2ccccc2)CCC1=O` (stereo not given): 32.1%. The same measure for `NC(CCS(N)(=O)=O)C(=O)O` (stereo not given): -1.85%; for `Cc1cc(C(N)=O)no1`: -5.7%. For the compound `BrC1CC2CCCCC2CC1Br` (stereo not given), the growth inhibition is 21.4%. As for `C1CCSCCCCSCCCCSCCCCSC1`, the growth inhibition is 23.4%.

Turning to `O=c1[nH]c2cc(Cl)c([N+](=O)[O-])cc2c2ccccc12`, the growth inhibition is 4.35%.

In the case of `CC(C)(C)C(=O)O[C@H]1C=C[C@@H](O)[C@@H]2[C@H]1[C@@H]1C=C[C@H]2C1`, the growth inhibition was 66.8%. Then `Cc1cc(N=Nc2cc(Br)cc(Br)c2)cc(C)c1N`, with 18.1%; and `CN1CCC(CC(O)(c2ccccc2)C2CCCCC2)C1` (stereo not given), with -2.3%. Take `CCc1ccccc1NC(C)=O`: the growth inhibition is -8.7%. Turning to `CC(C)(C)C(=O)Oc1ccc[nH]c1=O`, the growth inhibition was 2.35%. `CC1=CC(=O)OC(=O)/C1=C/c1ccc(N(C)C)cc1`: the growth inhibition is -7.65%.

`Cc1sc2c(c1C)C(=O)c1cccn1-2`: the growth inhibition is -21.6%.

For the compound `CC1=NN(c2nc(N)nc(CCl)n2)CC1`, the growth inhibition was 8.15%. In the case of `O=C(CNS(=O)(=O)c1ccccc1)c1ccc(Cl)cc1Cl`, the growth inhibition is 53%. Then `O=C(NCc1cccnc1)Nc1cccc2c(NC(=O)NCc3cccnc3)cccc12`, with 5.8%; and `Nc1c(I)cc(C(=O)O)c(O)c1I`, with -15.3%. On to `CC(C)=CCC\C(C)=C/C=C/C(C)=C\C=C\C(C)=C/C=C/C=C(C)\C=C\C=C(C)/C=C/C=C(/C)CCC=C(C)C`, for which the growth inhibition was -29%.

For the compound `S=c1cc(S)sc2c1c(=S)sc1nc3ccccn3c(=S)c12`, the growth inhibition is 35.3%. `NS(=O)(=O)c1cc2c(cc1Cl)NC(C(=O)NNC(=O)c1ccncc1)=NS2(=O)=O`: the growth inhibition is -4.8%. For the compound `CC1CCN(C(=O)Nc2ccccc2)CC1`, the growth inhibition was 4.9%. Then `CCOc1nc(N)nc(C)c1N=Nc1ccccc1OC`, with 14.4%; and `COc1cc(/C=N/NC(=O)Cc2cccc3ccccc23)ccc1O`, with 3.05%; and `CCOC(=O)NC(=Cc1ccccn1)c1ccc(Cl)cc1` (mixture of isomers), with -8.35%. The same measure for `COC(=O)[C@]1(C)CCC[C@]2(C)C3=C[C@@H](O)[C@@]4(C(C)C)O[C@H]4[C@]3(O)CC[C@@H]12`: -9.15%; for `CC(=O)CC(=O)Nc1ccc(NC(=O)CC(C)=O)cc1`: -21.1%; for `CC(=NNC(=S)Nc1ccccc1)c1cccc(C(C)=NNC(=S)Nc2ccccc2)n1`: -0.8%. For the compound `COc1ccccc1NC(=S)NCCO`, the growth inhibition is 17.6%. The same measure for `CCOC(=O)c1c[nH]c2cc(Cl)ccc2c1=O`: 9.65%; for `O=c1[nH]cc(S)c(=O)[nH]1`: -15.4%; for `CN(C)CCn1cnc2sc3ccccc3c21`: -23.8%. In the case of `Nc1c(OCc2ccccc2)cccc1C(=O)O`, the growth inhibition is 10.9%. Take `CC(=O)C1C(=O)C(=O)N(CCN2C(=O)C(=O)C(C(C)=O)C2=O)C1=O` (stereo not given): the growth inhibition was 0.95%.

As for `CC(=Nc1ccccc1)Nc1ccccc1`, the growth inhibition was 18.1%. On to `O=[N+]([O-])c1ccc(Br)cc1`, for which the growth inhibition was 17.7%. For `CS(=O)(=O)OC1C(O)C(O)OC(CO)C1O` (stereo not given), the growth inhibition is 4.5%.
